This note sets out measurements from article PMC4336329 (PLoS ONE, 2015).

Out of some 310,000 compounds screened, about 14,000 (4.5%) showed an effect of 50% or more. Effects have a minus sign here. The entries come from a sample that favours strong results as a whole.
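Note: peak tail current of the secondary pulse compared with the same well before compound.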

human ether-à-go-go-related gene (hERG) potassium channel, sequence (Q12809 whole entry, looked up): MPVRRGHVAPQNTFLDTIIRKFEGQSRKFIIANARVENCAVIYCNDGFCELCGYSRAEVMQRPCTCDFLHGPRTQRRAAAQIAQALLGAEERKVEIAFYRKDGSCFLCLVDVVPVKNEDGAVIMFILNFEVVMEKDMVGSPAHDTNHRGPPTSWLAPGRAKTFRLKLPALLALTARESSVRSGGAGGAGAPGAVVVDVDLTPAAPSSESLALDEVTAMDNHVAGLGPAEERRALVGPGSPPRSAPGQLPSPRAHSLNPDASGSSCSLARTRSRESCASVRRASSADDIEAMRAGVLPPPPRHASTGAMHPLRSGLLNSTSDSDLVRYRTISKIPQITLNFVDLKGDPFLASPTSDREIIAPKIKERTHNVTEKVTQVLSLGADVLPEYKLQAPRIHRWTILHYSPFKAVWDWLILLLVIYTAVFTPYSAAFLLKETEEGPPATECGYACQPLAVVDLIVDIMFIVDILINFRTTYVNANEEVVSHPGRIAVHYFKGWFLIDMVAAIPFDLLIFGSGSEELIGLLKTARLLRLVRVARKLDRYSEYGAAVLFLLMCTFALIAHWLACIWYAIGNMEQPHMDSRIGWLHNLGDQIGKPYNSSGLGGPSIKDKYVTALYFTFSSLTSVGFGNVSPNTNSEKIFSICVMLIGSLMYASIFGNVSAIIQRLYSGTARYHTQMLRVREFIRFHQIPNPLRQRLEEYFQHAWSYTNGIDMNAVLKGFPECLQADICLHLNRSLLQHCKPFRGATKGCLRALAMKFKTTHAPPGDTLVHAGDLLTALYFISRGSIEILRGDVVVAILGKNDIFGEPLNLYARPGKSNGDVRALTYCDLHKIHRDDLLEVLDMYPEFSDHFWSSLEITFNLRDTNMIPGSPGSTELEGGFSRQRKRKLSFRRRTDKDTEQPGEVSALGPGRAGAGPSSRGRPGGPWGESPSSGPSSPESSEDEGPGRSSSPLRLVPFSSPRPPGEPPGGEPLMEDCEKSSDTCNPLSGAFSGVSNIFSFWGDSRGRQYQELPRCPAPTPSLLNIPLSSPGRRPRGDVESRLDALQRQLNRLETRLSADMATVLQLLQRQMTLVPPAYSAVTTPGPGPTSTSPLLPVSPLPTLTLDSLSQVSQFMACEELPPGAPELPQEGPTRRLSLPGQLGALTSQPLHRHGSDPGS

The assay addresses human ether-à-go-go-related gene (hERG) potassium channel (human, UniProt Q12809). The experiment in a line: primary screen, population patch clamp on CHO cells stably expressing hERG; higher = less effect of the substance.
As for `O=C(CSc1nnc(-c2cccs2)n1Cc1ccco1)Nc1ccc2c(c1)OCO2`, the “hERG current change (%, negative = inhibition) at 10uM” value amounted to -14.6%.

Take `CCn1cc(C(=O)NC2CCCCC2)c(=O)c2cc(S(=O)(=O)N(C)C)ccc21`: the “hERG current change (%, negative = inhibition) at 10uM” value is given as 2.38%.

For the compound `COc1cccc(NC(=O)CN(C)C(=O)c2ccc(N3CCCCC3)c([N+](=O)[O-])c2)c1`, the “hERG current change (%, negative = inhibition) at 10uM” value was -12.9%.

`CC(=C1C(=O)c2ccccc2C1=O)N1CCN(CCN=CC2=C(O)CC(C)(C)CC2=O)CC1`: the “hERG current change (%, negative = inhibition) at 10uM” value was -42.3%.

Turning to `COc1cccc(OCCCCN2CCCCC2)c1`, the “hERG current change (%, negative = inhibition) at 10uM” value was found to be -8.36%.

With `NC(=O)c1ccsc1NC(=O)CCS(=O)(=O)c1ccc(F)cc1`, the “hERG current change (%, negative = inhibition) at 10uM” value is -2.69%.

Consider `O=C(CNc1cccc(S(=O)(=O)N2CCOCC2)c1)Nc1ccc(C(F)(F)F)cc1`, for which the “hERG current change (%, negative = inhibition) at 10uM” value is reported as -44.2%.

As for `O=C(Cn1c(CO)nc2ccccc21)Nc1ccccc1Cl`, the “hERG current change (%, negative = inhibition) at 10uM” value is 25.1%.

In the case of `Cl.O=C(NCCCN1CCOCC1)c1ccc(Cl)c(S(=O)(=O)N2CCCCCC2)c1`, the “hERG current change (%, negative = inhibition) at 10uM” value is given as -50.6%.

For `Nc1nc(NC(=O)c2cccnc2)nn1-c1ccccc1`, the “hERG current change (%, negative = inhibition) at 10uM” value is recorded as 18.8%.

In the case of `CCN1CCc2c(OCC(=O)N3CCCCC3)cccc2C1=O`, the “hERG current change (%, negative = inhibition) at 10uM” value is recorded as 5.33%.

As for `COc1ccccc1NC(=O)Nc1nc(CC(=O)Nc2cccc(F)c2)cs1`, the “hERG current change (%, negative = inhibition) at 10uM” value is reported as -3.26%.

Consider `CCCN(CC(=O)Nc1c(C)cccc1CC)C(=O)SCC`, for which the “hERG current change (%, negative = inhibition) at 10uM” value is given as 10%.

With `O=C(/C=C/c1ccccc1)N/C(=C/c1ccccc1)C(=O)N1CCOCC1`, the “hERG current change (%, negative = inhibition) at 10uM” value is listed as -58.8%.

As to `CCOc1ccc(N2CC(C(=O)Nc3cc(Cl)ccc3-n3cncn3)CC2=O)cc1` (centres unmarked), the “hERG current change (%, negative = inhibition) at 10uM” value was -64.2%.

Turning to `Cc1ccc(Nc2nnc(-c3ccncc3)s2)c(Br)c1`, the “hERG current change (%, negative = inhibition) at 10uM” value is -59.3%.

On to `O=C(NC(=S)Nc1ccccc1N1CCCCC1)c1ccc(-c2cccc([N+](=O)[O-])c2)o1`, for which the “hERG current change (%, negative = inhibition) at 10uM” value is 4.88%.

On to `O=c1ccc2cc(S(=O)(=O)N3CCN(c4ccccc4)CC3)ccc2o1`, for which the “hERG current change (%, negative = inhibition) at 10uM” value was -0.646%.

On to `CC1CCN(CCOc2cccc(Br)c2)CC1.O=C(O)C(=O)O`, for which the “hERG current change (%, negative = inhibition) at 10uM” value is -20.3%.

Turning to `O=C(COC(=O)c1cccnc1Nc1ccccc1F)NC1CC1`, the “hERG current change (%, negative = inhibition) at 10uM” value was -0.164%.

For `O=C(c1ccccc1)N1CCN(C(=O)c2ccccc2)CC1`, the “hERG current change (%, negative = inhibition) at 10uM” value is on record as 1.49%.

Turning to `CN(CCO)c1ncnc2c1sc1nc(N3CCOCC3)c3c(c12)CCC3`, the “hERG current change (%, negative = inhibition) at 10uM” value is on record as -55.2%.

Turning to `CN(Cc1ccccc1)C(=O)c1ccc2c(c1)OCCO2`, the “hERG current change (%, negative = inhibition) at 10uM” value was 5.55%.

For the compound `O=C(c1ccccc1)N1CCN(c2ncnc3c(-c4ccccc4)nsc23)CC1`, the “hERG current change (%, negative = inhibition) at 10uM” value is 6.38%.

Take `CN(C)C(=O)[C@@H]1C[C@H]1[C@@H](NC(=O)OCc1ccccc1)c1ccccc1`: the “hERG current change (%, negative = inhibition) at 10uM” value is reported as -64.2%.

Regarding `COc1ccc(N2CCN(CC(O)c3c[nH]c4ccc(OC)cc34)CC2C)cc1` (centres unmarked), the “hERG current change (%, negative = inhibition) at 10uM” value is on record as -68.1%.

For the compound `CCOc1cc(N2CCOCC2)c(OCC)cc1NC(=O)C1CC(=O)N(c2ccc(C)cc2)C1` (centres unmarked), the “hERG current change (%, negative = inhibition) at 10uM” value is -2.64%.

With `O=C(Nc1ccc(Cl)cc1)C(c1ccccc1)N1CCOCC1` (centres unmarked), the “hERG current change (%, negative = inhibition) at 10uM” value stood at -27.6%.

Consider `CN1CCN(C(=O)C2=C[C@H](c3ccc4c(c3)OCO4)C[C@H](OCCCCO)O2)CC1`, for which the “hERG current change (%, negative = inhibition) at 10uM” value is -8.06%.

On to `COc1cccc(C(=O)C2CCCN(Cc3cccc(OCCO)c3)C2)c1` (centres unmarked), for which the “hERG current change (%, negative = inhibition) at 10uM” value was -48.7%.

Turning to `O=C(Cc1cccs1)N/N=C/C=C/c1ccccc1[N+](=O)[O-]`, the “hERG current change (%, negative = inhibition) at 10uM” value was -0.125%.

Regarding `CCC1=C(OC(=O)N(CC)CC)N2C(=O)OC(=NCc3ccccc3)[C@]2(C)[C@H]2C1=CC[C@H]1C(=O)NC(=O)[C@H]12`, the “hERG current change (%, negative = inhibition) at 10uM” value is -6.14%.

In the case of `CCc1ccc(NC(=S)NC2CC3CCCC(C2)N3Cc2cccs2)cc1` (centres unmarked), the “hERG current change (%, negative = inhibition) at 10uM” value is -20.4%.

As to `COC(=O)C1=C(C)N(CCc2ccc(OC)c(OC)c2)C(=O)C1`, the “hERG current change (%, negative = inhibition) at 10uM” value is on record as 18.5%.

Take `COc1cc(CN2CCC(N3CCC(C(=O)N4CCCC4)CC3)CC2)cc2c1OCO2`: the “hERG current change (%, negative = inhibition) at 10uM” value was -17.6%.

Take `Cc1ccc(OCC(O)CN2CC3(C)CC2CC(C)(C)C3)cc1.O=C(O)C(=O)O` (centres unmarked): the “hERG current change (%, negative = inhibition) at 10uM” value is reported as -53.6%.

On to `CCN(CC)C(=O)C1CCC(C)(C(=O)O)C1(C)C` (centres unmarked), for which the “hERG current change (%, negative = inhibition) at 10uM” value was 3.91%.

As for `CN1C(=O)c2ccccc2Sc2ccc(NC(=O)NC3CC3)cc21`, the “hERG current change (%, negative = inhibition) at 10uM” value is given as -11%.

Consider `C/C(=N/NC(=O)c1ccc(Cl)cc1Cl)c1cccnc1`, for which the “hERG current change (%, negative = inhibition) at 10uM” value was 16.4%.

As to `Fc1ccc(CNCCc2ccccc2)cc1.O=C(O)C(=O)O`, the “hERG current change (%, negative = inhibition) at 10uM” value stood at -18.2%.

As for `COc1cc(CCC(=O)Nc2cc(Cl)ccc2N2CCN(C)CC2)cc(OC)c1OC`, the “hERG current change (%, negative = inhibition) at 10uM” value was -10.2%.

With `O=C(c1cc(Cl)ccc1[N+](=O)[O-])n1cnc2ccccc21`, the “hERG current change (%, negative = inhibition) at 10uM” value was found to be -11.9%.

Take `CCCCn1c2ccc(C)cc2c2nnc(SCCN3CCCCC3)nc21`: the “hERG current change (%, negative = inhibition) at 10uM” value is given as -74.3%.

On to `O=[N+]([O-])/C=C1/NCCN1Cc1ccc(Cl)nc1`, for which the “hERG current change (%, negative = inhibition) at 10uM” value is -1.96%.

In the case of `CC(NC(=O)COc1ccccc1)C(c1cccs1)N1CCCC1` (centres unmarked), the “hERG current change (%, negative = inhibition) at 10uM” value is -2.64%.

For the compound `COc1ccc(-c2cn(-c3ccccc3)c3[n+]2CCS3)cc1`, the “hERG current change (%, negative = inhibition) at 10uM” value was found to be -38%.

`CCCCC/C(=N/O)c1c(C)[nH]c2ccccc12`: the “hERG current change (%, negative = inhibition) at 10uM” value is 4.53%.

Take `Cc1ccc(-n2c(O)c(C=NCc3ccccn3)c3ccccc3c2=O)cc1`: the “hERG current change (%, negative = inhibition) at 10uM” value is -3.79%.

Regarding `COc1ccc(-c2c[n+](CC(=O)c3ccccc3)c3n2CCCCC3)cc1.[Br-]`, the “hERG current change (%, negative = inhibition) at 10uM” value is recorded as 11.7%.

For the compound `O=C(c1ccco1)N1CCN(C(=S)NC2CC3CCC2C3)CC1` (centres unmarked), the “hERG current change (%, negative = inhibition) at 10uM” value is -67.3%.

With `COc1ccc(/C=C/C(=O)c2ccccc2O)cc1CN1CCOCC1`, the “hERG current change (%, negative = inhibition) at 10uM” value is on record as -17.7%.

For `CN(CC(=O)Nc1ccccc1Cl)C(=O)COC(=O)Cc1ccc(F)cc1`, the “hERG current change (%, negative = inhibition) at 10uM” value worked out at 1.33%.

`Nc1nc(Sc2c([N+](=O)[O-])cc(C(F)(F)F)cc2[N+](=O)[O-])n[nH]1`: the “hERG current change (%, negative = inhibition) at 10uM” value is given as 3.04%.

On to `COc1ccc(-n2nc(C(=O)NCC(=O)NC3CCCCCC3)c3ccccc3c2=O)c(OC)c1`, for which the “hERG current change (%, negative = inhibition) at 10uM” value is on record as 11.1%.

Regarding `Fc1ccccc1NC(=S)N(CCN1CCCCCC1)Cc1cccs1`, the “hERG current change (%, negative = inhibition) at 10uM” value was -53%.

With `Cn1c(=O)c2cc(S(=O)(=O)NC(C(=O)Nc3cccc(F)c3)c3ccccc3)ccc2n(C)c1=O` (centres unmarked), the “hERG current change (%, negative = inhibition) at 10uM” value was -7.01%.
